# Where two headings read alike, the source gives them in different places.
# Experiments:
# Set-up in all cases: species or system human, MV4-11 + K-562 + COLO205 + SK-N-BE2 + OVCAR-8
# AURKA = conditions: read-out: apparent Kd, n = 1
# CDK16 = conditions: read-out: apparent Kd, n = 1
# MAPK9 = conditions: read-out: apparent Kd; compound concentrations:100 nM and 1000 nM (sheet 'Samples'); n = 1
# BCR = conditions: read-out: apparent Kd; compound concentrations:100 nM and 1000 nM (sheet 'Samples'); n = 1
# CAMKK2 = conditions: read-out: apparent Kd; compound concentrations:100 nM and 1000 nM (sheet 'Samples'); n = 1
# CHEK1 = conditions: read-out: apparent Kd; compound concentrations:100 nM and 1000 nM (sheet 'Samples'); n = 1
# EPHA4 = conditions: read-out: apparent Kd, n = 1
# EPHA5 = conditions: read-out: apparent Kd, n = 1
# EPHB2 = conditions: read-out: apparent Kd, n = 1
# EPHB4 = conditions: read-out: apparent Kd, n = 1
# PIP4K2C = conditions: read-out: apparent Kd; compound concentrations:100 nM and 1000 nM (sheet 'Samples'); n = 1
# PRKACA = conditions: read-out: apparent Kd; compound concentrations:100 nM and 1000 nM (sheet 'Samples'); n = 1
# PRKACB = conditions: read-out: apparent Kd; compound concentrations:100 nM and 1000 nM (sheet 'Samples'); n = 1
# PRKAG2 = conditions: read-out: apparent Kd, n = 1
# TNK1 = conditions: read-out: apparent Kd, n = 1
# RPS6KA4 = conditions: read-out: apparent Kd, n = 1
# STK4 = conditions: read-out: apparent Kd, n = 1
# CSNK1D = conditions: read-out: apparent Kd; compound concentrations:100 nM and 1000 nM (sheet 'Samples'); n = 1
# MARK3 = conditions: read-out: apparent Kd; compound concentrations:100 nM and 1000 nM (sheet 'Samples'); n = 1
# ATM = conditions: read-out: apparent Kd, n = 1
# [1] = compound concentrations:100 nM and 1000 nM (sheet 'Samples')
smiles,measurement,setting,value
CC(C)Oc1ccc2c(-c3ccnc(Nc4ccc(N5CCN(C)CC5)cc4)n3)cnn2n1 [GW696155X],potency estimated from few doses,AURKA; [1],602 nM
same,potency estimated from few doses,CDK16; [1],1910 nM
same,potency estimated from few doses,MAPK9,1010 nM
CS(=O)(=O)CCn1c(=O)c(Oc2ccc(F)cc2F)cc2cnc(NC3CCOCC3)nc21 [RO5027956-000],potency estimated from few doses,BCR,693 nM
same,potency estimated from few doses,CAMKK2,1270 nM
same,potency estimated from few doses,CHEK1,1500 nM
same,potency estimated from few doses,EPHA4; [1],896 nM
same,potency estimated from few doses,EPHA5; [1],751 nM
same,potency estimated from few doses,EPHB2; [1],720 nM
same,potency estimated from few doses,EPHB4; [1],519 nM
same,potency estimated from few doses,MAPK9,494 nM
same,potency estimated from few doses,PIP4K2C,462 nM
same,potency estimated from few doses,PRKACA,2090 nM
same,potency estimated from few doses,PRKACB,977 nM
same,potency estimated from few doses,PRKAG2; [1],497 nM
same,potency estimated from few doses,TNK1; [1],487 nM
NS(=O)(=O)c1ccc(NC=C2C(=O)Nc3ccc4ncsc4c32)cc1 [GW589933X],potency estimated from few doses,"CDK16; compound concentrations: 100 nM and 1000 nM (sheet 'Samples'), CATDS: 3.8979394521984997E-2",193 nM
same,potency estimated from few doses,"RPS6KA4; compound concentrations: 100 nM and 1000 nM (sheet 'Samples'), CATDS: 2.5851222500782998E-2",479 nM
same,potency estimated from few doses,"STK4; compound concentrations: 100 nM and 1000 nM (sheet 'Samples'), CATDS: 3.75205363662858E-2",208 nM
Cc1occc1-c1nc(N)c(OC[C@@H](N)Cc2c[nH]c3ccccc23)cc1-c1cc2c(C)n[nH]c2cn1 [GSK1660450B],potency estimated from few doses,CSNK1D,452 nM
same,potency estimated from few doses,MARK3,1250 nM
same,potency estimated from few doses,PRKACA,8.55 nM
same,potency estimated from few doses,PRKACB,18.6 nM
same,potency estimated from few doses,STK4; [1],105 nM
O=C1N=C(NCCc2cccs2)S/C1=C\c1ccc2ncccc2c1 [RO4508348-000],potency estimated from few doses,"ATM; compound concentrations: 100 nM and 1000 nM (sheet 'Samples'), CATDS: 0.23427621692245501",314 nM
Cl.Cn1cc(C2=C(c3c4n(c5ccccc35)CCNC4)C(=O)NC2=O)c2ccccc21 [RO0318365-001],potency estimated from few doses,"EPHA5; compound concentrations: 100 nM and 1000 nM (sheet 'Samples'), CATDS: 5.66388945901121E-2",1210 nM
NS(=O)(=O)c1cccc(-c2ccc3c(NC(=O)C4CC4)n[nH]c3c2)c1 [SB-741905],potency estimated from few doses,"ATM; compound concentrations: 100 nM and 1000 nM (sheet 'Samples'), CATDS: 0.31609765928995098",205 nM
COc1cccc(C2=C(c3c(C)n(C)c4ccccc34)C(=O)NC2=O)c1 [RO3300167-000],potency estimated from few doses,"AURKA; compound concentrations: 100 nM and 1000 nM (sheet 'Samples'), CATDS: 0.14578513534179899",490 nM
same,potency estimated from few doses,"STK4; compound concentrations: 100 nM and 1000 nM (sheet 'Samples'), CATDS: 0.12261986260266899",646 nM
CC(C)N1CC(=O)N(C)c2cnc(Nc3cccc(S(=O)(=O)CCN4CCOCC4)c3)nc21 [BI00009348],potency estimated from few doses,"ATM; compound concentrations: 100 nM and 1000 nM (sheet 'Samples'), CATDS: 0.21813144295739101",112 nM
Cc1cc(NC(=O)c2cccc(NC(=O)/C=C/CN(C)C)c2)ccc1Nc1nccc(-c2cccnc2)n1 [JNK-IN-7],potency estimated from few doses,ATM; [1],273 nM
same,potency estimated from few doses,CSNK1D,1190 nM
same,potency estimated from few doses,MAPK9,6.45 nM
Cn1cc(C2=C(c3ccc(OC[C@@H](O)CO)cc3)C(=O)NC2=O)c2ccccc21 [RO3208546-000],potency estimated from few doses,"EPHA4; compound concentrations: 100 nM and 1000 nM (sheet 'Samples'), CATDS: 3.51410618583008E-2",1520 nM
same,potency estimated from few doses,"EPHA5; compound concentrations: 100 nM and 1000 nM (sheet 'Samples'), CATDS: 3.9302113752780102E-2",1120 nM
same,potency estimated from few doses,"EPHB2; compound concentrations: 100 nM and 1000 nM (sheet 'Samples'), CATDS: 4.4288817418137498E-2",840 nM
same,potency estimated from few doses,"EPHB4; compound concentrations: 100 nM and 1000 nM (sheet 'Samples'), CATDS: 6.3567639225114006E-2",415 nM
same,potency estimated from few doses,"PRKAG2; compound concentrations: 100 nM and 1000 nM (sheet 'Samples'), CATDS: 4.1666716087244697E-2",967 nM
same,potency estimated from few doses,"TNK1; compound concentrations: 100 nM and 1000 nM (sheet 'Samples'), CATDS: 0.384256828153267",31.7 nM
NS(=O)(=O)c1ccc(N/N=C2\C(=O)Nc3ccc4ncccc4c32)cc1 [GW305178X],potency estimated from few doses,"STK4; compound concentrations: 100 nM and 1000 nM (sheet 'Samples'), CATDS: 4.4831401788358302E-2",1360 nM
COc1cc[nH]c1/C=C1\C(=O)Nc2ccc(F)c(C#C[C@@H](O)[C@@H](N)[C@@H](C)O)c21 [RO0283120-000],potency estimated from few doses,CDK16; [1],235 nM
same,potency estimated from few doses,MAPK9,321 nM
same,potency estimated from few doses,MARK3,528 nM
same,potency estimated from few doses,RPS6KA4; [1],421 nM
same,potency estimated from few doses,STK4; [1],765 nM
